HPGD inh: inhibitors of human 15-hydroxyprostaglandin dehydrogenase (HPGD) | purified HPGD, NADH fluorescence kinetic, PGE2 substrate | Potency, µM, hits mostly inhibitors | P15428 | 150,000 tested, 4.3% active; active means well fitted inhibition curve with a large enough effect, not every such curve was filed as active; inconclusive means small, poorly fitted or top-dose-only effect, or another doubt; inactive means no such curve, though single readings can be large or run the other way
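NADH formation kinetics: reaction with 30 uM PGE2 and 1 mM NAD+ (final), 20 nM enzyme, Tris-HCl pH 8 with Tween 20, after 15 min compound preincubation at room temperature. Fluorescence change, last versus first of five reads.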
ALDH1A1 block: blocks purified human ALDH1A1 activity. P00352. Purified ALDH1A1, NADH fluorescence, propionaldehyde substrate. Potency, µM (doses to about 75.3 µM), actives largely listed as inhibitors. 220,000 tested, 7.3% active; active means well fitted inhibition curve with a large enough effect, not every such curve was filed as active; inconclusive means small, poorly fitted or top-dose-only effect, or another doubt; inactive means no such curve, though single readings can be large or run the other way
Target sequence (P00352 whole entry, looked up): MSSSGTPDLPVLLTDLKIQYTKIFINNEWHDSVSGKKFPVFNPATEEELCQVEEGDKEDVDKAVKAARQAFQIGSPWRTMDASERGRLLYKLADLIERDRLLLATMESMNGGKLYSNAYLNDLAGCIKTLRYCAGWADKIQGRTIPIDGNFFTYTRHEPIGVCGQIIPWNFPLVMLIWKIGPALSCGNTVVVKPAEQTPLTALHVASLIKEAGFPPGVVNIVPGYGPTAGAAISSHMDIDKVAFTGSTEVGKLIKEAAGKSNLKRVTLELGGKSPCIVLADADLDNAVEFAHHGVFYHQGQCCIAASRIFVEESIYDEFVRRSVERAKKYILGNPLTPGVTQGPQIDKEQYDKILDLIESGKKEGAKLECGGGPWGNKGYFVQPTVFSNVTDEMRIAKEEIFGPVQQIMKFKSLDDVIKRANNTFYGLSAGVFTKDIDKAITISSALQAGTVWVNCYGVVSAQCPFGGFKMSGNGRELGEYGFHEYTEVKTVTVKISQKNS
IMPase Li inh: cell-permeable IMPase inhibitors with lithium potentiation. CHO-M1 cells, IP1 TR-FRET (IP-One), carbachol + lithium. Potency, µM (doses to about 59.4 µM), most hits filed as inhibitors. 210,000 tested, 0.35% active;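 further: IP1 builds up when IMPase is blocked and the TR-FRET signal falls; nearly all actives have a fitted effect of over 50% in size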
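CHO-M1, 2000 cells/well, 16–30 h culture; cpd + low Li+, 30 min 37C; lysis with d2-IP1/Eu-anti-IP1 Ab, 10 min RT; TR-FRET 665/620 ratio and 620 channel; AC50 via Hill.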
Luc counter: blocks Kinase-Glo luciferase, a counter-screen artifact; 200,000 tested, 0.28% active; Potency, µM (titrated, usually from 38.3 µM), usual class: inhibitors; Kinase-Glo luciferase, ATP luminescence, 8 min; AID 1379; further: nearly all actives have a fitted effect of over 60% in size
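Substrate mix (final 50 mM imidazole pH 7.2, 50 mM KCl, 7 mM MgCl2, 10 uM ATP, 0.01% Tween 20, 0.05% BSA) plus pin-tool compound, then Kinase-Glo detection mix; 8 min ambient, luminescence read.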
Lamin A splicing: LMNA splicing modulation; HeLa LMNA splicing GFP/RFP minigene ratio, 48 h; Potency, µM (series often up to 46.1 µM), usual class: inhibitors; 200,000 tested, 0.01% active; active means well fitted inhibition curve with a large enough effect in the signal ratio, with a control signal flat, not every such curve was filed as active; inconclusive means small, poorly fitted or top-dose-only effect, or effect the other way, or a change in a side signal; the % refers to the signal ratio
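Read-out is the ratio of GFP to DsRed2 object intensity, acquired by 488 nm laser-scanning cytometry on HeLa lamin A-EGFP minigene reporter cells. Compound incubation 48 hrs at 37 °C in Opti-MEM with 2% FBS; DMSO 0.5% final.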
Of the large screens only hits and unclear results are named; the others gave an inactive call. A selection: hits, their analogues and other compounds. The true share with any hit is near 9%. Unless noted, the call rests on the fitted dose curve; in most records, active means well fitted curve in the direction sought with a large enough effect; inconclusive means small, poorly fitted or top-dose-only effect, or another doubt; inactive means no such curve, though single readings can be large; an effect the other way counts as inactive or inconclusive.

CCCN1CCOC(CC(=O)Nc2ccc([N+](=O)[O-])cc2)C1=O (centres undefined)	ALDH1A1 block 8.9µM (no result: HPGD inh, Lamin A splicing)
CCCCNC(=O)CSc1nc2ccccc2n1S(=O)(=O)c1ccc(Cl)cc1	HPGD inh 2µM
O=C(CCS(=O)(=O)c1ccccc1)Nc1ccccc1F	none (no result: HPGD inh, Lamin A splicing)
O=C(Nc1ccccc1)N(Cc1ccccc1)C1=NCCS1	none
CCCCCn1c(N2CCN(c3cccc(Cl)c3)CC2)nc2c1c(=O)[nH]c(=O)n2C	none
Cc1noc(C)c1-c1ccc2ncnc(N3CCN(C)CC3)c2c1	ALDH1A1 block inconclusive, Lamin A splicing 7.1µM (no result: HPGD inh, Luc counter)
Cc1cc(NC(=O)c2cnn3c(C(F)F)cc(C4CC4)nc23)no1	ALDH1A1 block 5µM
Cc1cc(C)nc(SCC(=O)c2ccc3c(c2)OCCO3)n1	none
CCN(CC(=O)NCc1ccc(Cl)cc1)C(=O)/C=C/c1cccs1	Lamin A splicing inconclusive (no result: HPGD inh)
COc1ccc(C)cc1NC(=O)C(OC(=O)C1CC1)c1ccccc1 (centres undefined)	ALDH1A1 block 4µM (no result: HPGD inh)
Brc1cccc(CNc2nc3ccccc3n2CCN2CCOCC2)c1	none (no result: HPGD inh, Lamin A splicing)
COc1ccccc1N1CCN(S(=O)(=O)CCNC(=O)COc2ccccc2F)CC1	none (no result: HPGD inh, ALDH1A1 block, IMPase Li inh, Luc counter)
O=C(CCNc1cccc(Cl)c1)c1ccco1	ALDH1A1 block 7.08µM
COc1ccc(N(C)C(=S)Nc2ccc3nc(C)c(C)nc3c2)cc1	ALDH1A1 block 10µM
CC(=O)Nc1ccc2sccc2c1	none (no result: HPGD inh)
COC(=O)[C@H]1C[C@@H]1[C@H](NC(=O)c1ccccc1)c1ccccc1	ALDH1A1 block 8.91µM
C/C(Cn1nnc2ccccc21)=N\NC(=O)c1ccc(Br)cc1	ALDH1A1 block inconclusive (no result: HPGD inh, Lamin A splicing)
Cc1ccc(Cl)c(Nc2ccccc2C(=O)O)c1Cl	Lamin A splicing inconclusive
COc1ccc2nc(NC(=O)c3cccnc3SC)sc2c1	none
Cc1ccc(NNC(=O)c2ccno2)cc1Cl	ALDH1A1 block 14µM, Lamin A splicing inconclusive (no result: HPGD inh, IMPase Li inh, Luc counter)
O=C(Cc1cnc2ncnn2c1)N1CCc2c([nH]c3ccccc23)C1c1ccccn1 (centres undefined)	ALDH1A1 block inconclusive (no result: HPGD inh, Lamin A splicing)
Cc1cc(C(=O)CN2CCCC2)c(C)n1-c1ccc(Cl)cc1	none (no result: HPGD inh, Lamin A splicing)
O=C(NCc1ccco1)C1CCCN(S(=O)(=O)c2ccc(-n3cnnn3)cc2)C1 (centres undefined)	ALDH1A1 block 25µM
O=C(O)c1cccc(Cn2c(Cl)c(/C=N/NC(=O)c3ccccc3)sc2=O)c1	Lamin A splicing inconclusive
COc1cccc(/C=N/NC(=S)Nc2cccnc2)c1	none (no result: HPGD inh, Lamin A splicing)
Nc1ncnc2c1ncn2[C@H]1O[C@@H](CSCC[C@@H](N)C(=O)O)[C@H](O)[C@@H]1O	none (no result: HPGD inh, Luc counter, Lamin A splicing)
COc1ccc2cc(CN(CCc3ccccc3)Cc3nnnn3CC3CCCO3)c(=O)[nH]c2c1 (centres undefined)	ALDH1A1 block 0.28µM
CCN(CC)S(=O)(=O)c1cc(NS(=O)(=O)c2cc(Cl)ccc2Cl)ccc1C	ALDH1A1 block 16µM, Lamin A splicing inconclusive
O=C(Cc1cccs1)N/N=C\c1ccc([N+](=O)[O-])s1	ALDH1A1 block 13µM (no result: HPGD inh)
CCN(CC)S(=O)(=O)c1cccc(-c2n[nH]c(=S)n2Cc2ccccc2)c1	ALDH1A1 block 7.1µM (no result: HPGD inh)
C=CCN1C(=O)C(O)(CC(=O)c2ccccc2)c2ccccc21 (centres undefined)	ALDH1A1 block 3.5µM
CO/N=C/NC(=O)N1OC[C@@H]2COc3ccc4ccccc4c3[C@@H]21	none
COCCNC(=O)c1csc2c1CCCC2	HPGD inh 16µM
COc1cc([C@@H]2c3cc4c(cc3[C@@H](OC3OC5COC(C)OC5C(O)C3O)[C@H]3COC(=O)[C@H]23)OCO4)cc(OC)c1O (some centres undefined)	none (no result: HPGD inh, Luc counter, Lamin A splicing)
CCCOc1ccc(CC(=O)NNC(=S)Nc2ccccc2)cc1Br	HPGD inh inconclusive, ALDH1A1 block 18µM, Lamin A splicing inconclusive
O=c1c(Cl)c(Cl)cnn1Cc1ccccc1Cl	Lamin A splicing inconclusive
CCC1SC2=NC(C)=C(C(=O)OC)C(c3ccc(C)cc3)N2C1=O (centres undefined)	ALDH1A1 block 14µM
COc1ccc(S(=O)(=O)N/N=c2\oc3c(OC)cccc3cc2S(=O)(=O)c2ccc(C)cc2)cc1OC	none (no result: HPGD inh)
CCCCC(=O)NC(=S)NNC(=O)CC#N	ALDH1A1 block 22µM
COc1ccc(-n2c(C)c(C(C)=O)c3cc(O)ccc32)cc1	HPGD inh 3.98µM
CCc1c(C)sc(NC(=O)Cn2nc(C)c([N+](=O)[O-])c2C)c1C(N)=O	ALDH1A1 block 7.08µM (no result: HPGD inh)
O=C1c2c(O)cccc2Cc2cccc(O)c21	ALDH1A1 block 25µM, Lamin A splicing inconclusive
COc1ccc(N2CCN(C(=O)c3ccc(CS(=O)(=O)c4ccc(OC)cc4)o3)CC2)cc1	none
COCCSc1ccccc1C(=O)Nc1cc(C)on1	HPGD inh 32µM, ALDH1A1 block inconclusive
CC1(C(=O)O)NCCc2cc(O)c(O)cc21 (centres undefined)	ALDH1A1 block inconclusive (no result: HPGD inh, Luc counter, Lamin A splicing)
COc1ccc(S(=O)(=O)NC(CC(=O)NCCc2ccc(OC)c(OC)c2)c2ccco2)cc1 (centres undefined)	ALDH1A1 block 13µM
O=C(CSc1ncnc2ccccc12)NCc1ccco1	HPGD inh 16µM
CN(C1CCCCC1)S(=O)(=O)Cc1ccccc1	HPGD inh 17.8µM
